This is one part of the list. A call without a number means that no potency is given here. Results filed as inconclusive are left out. Activity calls are given as the source filed them. Calls come from the whole dose curve; as a rule, active = well fitted inhibition curve with a large enough effect in the main read-out, with a control signal flat (not every such curve was filed as active); inconclusive = small, poorly fitted or top-dose-only effect, or a change in a side signal; inactive = no such curve, though single readings can be large or run the other way.

In the assay the target is Caspase-7 (Homo sapiens) (UniProt P55210). The experiment in a line: Confirmation Concentration-Response Assay for Allosteric/Competitive Inhibitors of Caspase-7. The following applies: recombinant caspase-7, fluorogenic substrate cleavage; series mostly up to 57.5 µM. From the text: NIH Molecular Libraries Screening Centers Network [MLSCN]
Chain of Caspase-7 (Homo sapiens) (P55210 24-198 limits assumed): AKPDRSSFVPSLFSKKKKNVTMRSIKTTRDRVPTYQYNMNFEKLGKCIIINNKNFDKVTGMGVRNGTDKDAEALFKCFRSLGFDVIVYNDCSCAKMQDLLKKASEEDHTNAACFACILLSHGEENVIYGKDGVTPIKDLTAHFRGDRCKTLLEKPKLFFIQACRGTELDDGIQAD
Chain of Caspase-7 (Homo sapiens) (P55210 207-303 limits assumed): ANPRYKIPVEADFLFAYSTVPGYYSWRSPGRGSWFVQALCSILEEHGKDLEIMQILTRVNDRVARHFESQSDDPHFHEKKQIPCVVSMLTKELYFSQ
NIH Chemical Genomics Center [NCGC]
PI Name: Dr. James Wells,
Dr. Enrique Perez-Paya, Dr.Janice Williams, Dr. Dennis Wolan, a person
The caspases (Cysteine Aspartyl Protease) comprise a related family of 14 dimeric proteases that are critical mediators of apoptosis (programmed cell death) and inflammation. The caspases represent an important class of drug targets for stroke, ischemia, cancer and inflammatory diseases. […] One goal of this project was to identify compounds that act as allosteric inhibitors via stabilizing the procaspase form of the enzyme. Previous work in Well's laboratory has shown that such allosteric inhibitors can be identified and these act by binding at the dimer interface of enzyme (Hardy, Lam et al., 2004).
The biochemical assay was configured using purified caspase 7 at a high enzyme concentration to promote formation of the homodimers and thus facilitate the identification of allosteric inhibitors. […] After initiation of the assay with substrate the plates were rapidly read using an automated robotic system (Kalypsys, Inc.) to maintain consistent timing. […]
Caspase 7 was prepared in buffer (50 mM HEPES pH 7.5, 50 mM KCl, 200 mM NaCl, 10 mM DTT, 0.1% CHAPS) at a concentration of 66.6 nM and 3 uL was dispensed to all wells using black solid Kalypsys 1536-well plates. […] The plates were then exposed using 405 nm excitation/520 nm emission filters for 4 sec and read at 20 sec intervals for 3 min. […]
Concentration-response curves were fitted to the data calculated from slope of the linear regression of fluorescent intensity versus time (the rate). The concentration-effect curves were then classified based on curve quality (r2), response magnitude and degree of measured activity. […] Inconclusive compounds had appreciable concentration-dependent effects on both the measured rate and the interpolated basal fluorescence intensity at the start of the reaction but where the basal fluorescent intensity was marginal (e.g. < 10-fold). […]
Turning to `N#CC1=C(N)Oc2cc(O)ccc2C1C1CCCCC1` (stereo not drawn), the Potency was 25.1 µM (active).
Under `CCN1C(=O)/C(=C2/Sc3ccccc3N2CCCS(=O)(=O)O)SC1=S` stands “inactive”.
With `Cc1nc2c(C(=O)NCc3ccc4c(c3)OCO4)c[nH]n2c(=O)c1Cc1ccccc1F`, the Potency result was “inactive”.

Source of the values: PubChem BioAssay AID897 (National Center for Advancing Translational Sciences (NCATS), 2007).
